# Measured values: PubChem BioAssay (EPA / NIEHS)
# Records with an inconclusive call do not appear. Calls of active or inactive are those of the source. How the source made its calls, unless noted: active means hit-call score of the fitted dose curve at least 0.9, where 1 is the maximum; inactive means score below 0.9.
# System: Thyroperoxidase (TPO), gene 54314
# Assay: CCTE_Simmons_AUR_rTPO: CCTE's Amplex UltraRed Assay for Thyroperoxidase (TPO) Inhibition, Simmons Lab (AID 2283662; active means hit-call score of the fitted dose curve at least 0.9, where 1 is the maximum;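 on AC50: potency for loss of signal meaning inhibition of peroxidase activity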)
# Summary of the method: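 Cell-free peroxidase activity assay using rat thyroid gland microsomes with excess H2O2 (300 uM) and 25 uM Amplex UltraRed. Compounds tested from 5 nM to 87.5 uM; fluorescence measured after 30 min at 37C, analysed relative to DMSO baseline.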
SMILES,AC50,outcome
CC(C)(C)c1cccc(O)c1,18.9 µM (active),–
O=C(O)CS,–,inactive
CCCCCCOc1ccc(O)cc1,8.69 µM (active),–
CCCc1ccc(O)cc1,–,inactive
CCc1cccc(O)c1,16.6 µM (active),–
CC(=O)OC/C=C(C)/C=C/C=C(C)/C=C/C1=C(C)CCCC1(C)C,50.9 µM (active),–

# System: not listed separately
# Assay: CCTE_Simmons_CellTiterGLO_HEK293T: Viability Assessment in CCTE's Assays for Thyroperoxidase (TPO) Inhibition, Simmons Lab (AID 2283665; active means hit-call score of the fitted dose curve at least 0.9, where 1 is the maximum;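 on AC50: cells exposed to compound for 24 h before readout; actives reduce ATP signal below DMSO vehicle meaning cytotoxicity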)
# Summary of the method: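 HEK293T cells in DMEM with 1% FBS, dosed 24 h at 37C with 8 concentrations, 5 nM–87.5 uM final, 0.5% DMSO. ATP measured by CellTiter Glo luminescence; loss of signal vs DMSO, three biological replicates.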
SMILES,outcome,AC50
CC(C)(C)c1cccc(O)c1,inactive,–
O=C(O)CS,inactive,–
CCCCCCOc1ccc(O)cc1,–,66.1 µM (active)
CCCc1ccc(O)cc1,–,87.9 µM (active)
CCc1cccc(O)c1,inactive,–
CC(=O)OC/C=C(C)/C=C/C=C(C)/C=C/C1=C(C)CCCC1(C)C,inactive,–

# System: not listed separately
# Assay: STM_H9_OrnCyssISnorm_ratio: Stemina devTOX quickPredict H9 human embryonic stem cell (hESC)-based Assay for Ornithine (ORN):Cystine (CYSS) Ratio (AID 2283714; active means hit-call score of the fitted dose curve at least 0.9, where 1 is the maximum)
# Summary of the method: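 Steps: H9 hESCs in pluripotent state dosed 72h, medium plus compound renewed every 24h; conditioned medium from the final 24h deproteinized in 40% acetonitrile; ORN and CYSS quantified by UPLC-HRMS with C13 spike-ins; ratio relative to vehicle.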
SMILES,outcome,AC50
CC(=O)C1=C(C)[C@@H]2C[C@@]3(C1)[C@H](C)CC[C@H]3C2(C)C,inactive,–
CCCCN(CCO)CCO,inactive,–
O=C1CCCCCCCCCCCC(=O)OCCO1,–,13.2 µM (active)
CCOC(=O)C=Cc1ccccc1,–,24.8 µM (active)
CC(=O)OC/C=C(C)/C=C/C=C(C)/C=C/C1=C(C)CCCC1(C)C,–,78.1 µM (active)

# Read-out: not listed separately
# Assay: CEETOX_H295R_MTT_cell_viability: Viability Assessment in the CeeTox HT-H295R MTT Assay (AID 2283718);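 on AC50: curve fitted both ways so AC50 may mark viability loss or gain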
# Summary of the method: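 MTT reduction (0.5 mg/ml, 4 h at 37 C; absorbance at 570 and 650 nm) gave viability as background-corrected percent change versus controls. H295R cells had 48 h forskolin (10 uM) prestimulation, then 48 h chemical exposure at 0.1% DMSO.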
SMILES,AC50,outcome
CC(=O)C1=C(C)[C@@H]2C[C@@]3(C1)[C@H](C)CC[C@H]3C2(C)C,50 µM (active),–
CCCCCCCCCCOC(=O)c1ccccc1C(=O)OCCCCCCCC,–,inactive
CCCCCC(=O)O[C@]1(C(C)=O)CC[C@H]2[C@@H]3CCC4=CC(=O)CC[C@]4(C)[C@H]3CC[C@@]21C,13.4 µM (active),–
CC(C)(C)c1cccc(O)c1,–,inactive
CCCCCCCCCCCCN1CCOCC1,–,inactive
c1ccc(OCCOc2ccccc2)cc1,–,inactive
COc1ccc2[nH]cc(CCNC(C)=O)c2c1,–,inactive
COc1cc(OC)c2ccc(=O)oc2c1,–,inactive
COC(=O)c1cccc(C(=O)OC)c1,–,inactive
CC(=N[Si](C)(C)C)O[Si](C)(C)C,–,inactive
CCCCCC1C(=O)CCC1CC(=O)OC (configuration not stated),–,inactive
OCC=Cc1ccccc1,–,inactive
OCCCO,–,inactive
CCCc1ccc(O)cc1,–,inactive
c1coc(CNc2ncnc3nc[nH]c23)c1,–,inactive
CC(=O)c1ccc2ccccc2c1,–,inactive
O=C(OCc1ccccc1)c1ccccc1O,–,inactive
COC(=O)C(C)Oc1ccc(Oc2ncc(C(F)(F)F)cc2Cl)cc1 (configuration not stated),–,inactive
CC=CC(=O)C1=C(C)C=CCC1(C)C,–,inactive
CC(=O)OC/C=C(C)/C=C/C=C(C)/C=C/C1=C(C)CCCC1(C)C,73.7 µM (active),–
